PubChem BioAssay (NCATS)
Records with an inconclusive call do not appear. Active and inactive are the calls of the source. Unless noted, the call rests on the fitted dose curve.

Assays:
[1] = molecular target: Androgen receptor (Homo sapiens) (UniProt P10275); experiment: qHTS assay for small molecule agonists of androgen receptor signaling (AID 588515; active means well fitted curve in the direction sought with a large enough effect in the signal ratio, with a control signal flat; the % refers to the signal ratio; further: on the % scale 0 is the no-effect control and ±100 the full control effect); details: AR-UAS-bla HEK293, beta-lactamase ratio, agonist 16 h; activation: active compounds read high
How it was run: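 EC50 and efficacy came from Hill fits of titrations (up to 92 uM) normalized to 30 nM R1881 as 100% and DMSO as 0%. Compound exposure was 16 h at 37 C on AR-UAS-bla HEK293 cells, with a 405/460/530 nm CCF4 fluorescence read.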

[2] = molecular target: Androgen receptor (Homo sapiens) (UniProt P10275); experiment: qHTS assay for small molecule antagonists of androgen receptor signaling (AID 588516; active means well fitted curve in the direction sought with a large enough effect in the signal ratio, with a control signal flat, not every such curve was filed as active; the % refers to the signal ratio; further: on the % scale 0 is the no-effect control and ±100 the full control effect)
How it was run: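 Cells were plated and incubated 5 h, compounds added in titration, then R1881 (10 nM final) as agonist. After 16 h at 37 C, CCF4 substrate was loaded for 2 h at room temperature and fluorescence measured.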

[3] = molecular target: Bile acid receptor (Homo sapiens) (UniProt Q96RI1); experiment: qHTS assay for small molecule antagonists of farnesoid X receptor signaling (AID 588526); further: on the % scale 0 is the no-effect control and ±100 the full control effect
How it was run: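 Concentration-response titrations were fitted to the Hill equation for half-maximal inhibition and maximal response, with data normalised to 50 uM chenodeoxycholic acid and DMSO control wells. Cells: FXR-UAS-bla HEK293T, dialyzed FBS.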

[4] = molecular target: Glucocorticoid receptor (Homo sapiens) (UniProt P04150); experiment: qHTS assay for small molecule agonists of glucocorticoid receptor signaling (AID 588532; active means well fitted curve in the direction sought with a large enough effect in the signal ratio, with a control signal flat; the % refers to the signal ratio;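 further: 100% = dexamethasone at 0.1 µM and 0% = DMSO only wells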); details: HeLa MMTV-bla, beta-lactamase ratio, agonist, 18 h; active compounds read high; percent of dexamethasone control, DMSO zero
How it was run: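 Titration series, up to 92 uM, applied to GRE-bla HeLa cells for 18 h at 37 C. Detection by CCF4 FRET substrate after 2 h at RT.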

[5] = molecular target: Peroxisome proliferator-activated receptor delta (Homo sapiens) (UniProt Q03181); experiment: qHTS assay for small molecule antagonists of peroxisome proliferator-activated receptor delta signaling (AID 588535; active means well fitted inhibition curve with a large enough effect in the signal ratio, with a control signal flat, not every such curve was filed as active; the % refers to the signal ratio)
How it was run: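 GeneBLAzer PPAR-delta-UAS-bla HEK293T cells in medium with 2% charcoal/dextran FBS were preincubated 5 hrs at 37 C, then given compounds, incubated 18 hrs at 37 C, and read by CCF4 beta-lactamase fluorescence; IC50 from Hill fits.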

[6] = molecular target: Peroxisome proliferator-activated receptor gamma (Homo sapiens) (UniProt P37231); experiment: qHTS assay for small molecule agonists of peroxisome proliferator-activated receptor gamma signaling (AID 588536; active means well fitted curve in the direction sought with a large enough effect in the signal ratio, with a control signal flat, not every such curve was filed as active; the % refers to the signal ratio;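 further: 0% = DMSO basal wells and 100% = rosiglitazone at 2 µM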)
How it was run: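 GeneBLAzer PPAR-gamma-UAS-bla HEK293 cells in 1% charcoal/dextran-treated FBS medium were treated 16 h at 37 C with compounds. Beta-lactamase activity was read by CCF4 ratio (460/530 nm). Response was normalized to 2 uM rosiglitazone (100%) and DMSO, then Hill-fitted for EC50 and efficacy.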

[7] = molecular target: Peroxisome proliferator-activated receptor gamma (Homo sapiens) (UniProt P37231); experiment: qHTS assay for small molecule antagonists of peroxisome proliferator-activated receptor gamma signaling (AID 588537; active means well fitted inhibition curve with a large enough effect in the signal ratio, with a control signal flat, not every such curve was filed as active; the % refers to the signal ratio;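 further: reporter cells co-stimulated with 50 nM rosiglitazone agonist during compound treatment; % of control where 0% means no effect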)
How it was run: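 PPAR-gamma-UAS-bla HEK293 cells (3000/well, 1% charcoal/dextran-stripped FBS) were preincubated 6-6.5 h at 37 C, given titrated compounds, then stimulated with 50 nM rosiglitazone for 16 h. Beta-lactamase activity was read with CCF4 dye; IC50 came from Hill fits.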

[8] = qHTS assay for small molecule activators of the nuclear factor-kappa B (NF-kB) signaling pathway (AID 651749; active means well fitted activation curve with a large enough effect in the signal ratio; the % refers to the signal ratio; further: series mostly up to about 77 µM; % of control where 0% means no effect); details: NF-kB-bla ME-180 cells, beta-lactamase FRET ratio, 16 h; activation: active compounds read high
How it was run: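 ME-180 cells stably carrying a beta-lactamase reporter under an NF-kB response element were exposed to compound or DMSO vehicle for 16 hr at 37C, 5% CO2. Pathway activation was read by FRET, since reporter expression disrupts FRET.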

[9] = molecular target: Glucocorticoid receptor (Homo sapiens) (UniProt P04150); experiment: qHTS assay for small molecule antagonists of glucocorticoid receptor signaling (AID 588533; active means well fitted inhibition curve with a large enough effect in the signal ratio, with a control signal flat, not every such curve was filed as active; the % refers to the signal ratio;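 further: cells stimulated with 2 nM dexamethasone as agonist; on the % scale 0 is the no-effect control and ±100 the full control effect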)
How it was run: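 Antagonist-mode qHTS: compound titrations added to GRE-bla HeLa cells, then dexamethasone 2 nM final; 18 h, 37 C. CCF4 FRET fluorescence normalized to dexamethasone and DMSO; IC50 from Hill fit.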

[10] = qHTS assay for small molecule agonists of the antioxidant response element (ARE) signaling pathway (AID 651741; active means well fitted activation curve with a large enough effect in the signal ratio; the % refers to the signal ratio; further: % of control where 0% means no effect)
How it was run: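 ARE-bla HepG2 cells (beta-lactamase reporter under ARE control) were plated at 2,000 cells/well, preincubated 5 h at 37 C/5% CO2, then treated with DMSO-dissolved compounds for 16 h at 37 C; LiveBLAzer B/G FRET substrate added, fluorescence read after 2 h at room temperature.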

Bile acid receptor (Homo sapiens), sequence (Q96RI1 whole entry, looked up): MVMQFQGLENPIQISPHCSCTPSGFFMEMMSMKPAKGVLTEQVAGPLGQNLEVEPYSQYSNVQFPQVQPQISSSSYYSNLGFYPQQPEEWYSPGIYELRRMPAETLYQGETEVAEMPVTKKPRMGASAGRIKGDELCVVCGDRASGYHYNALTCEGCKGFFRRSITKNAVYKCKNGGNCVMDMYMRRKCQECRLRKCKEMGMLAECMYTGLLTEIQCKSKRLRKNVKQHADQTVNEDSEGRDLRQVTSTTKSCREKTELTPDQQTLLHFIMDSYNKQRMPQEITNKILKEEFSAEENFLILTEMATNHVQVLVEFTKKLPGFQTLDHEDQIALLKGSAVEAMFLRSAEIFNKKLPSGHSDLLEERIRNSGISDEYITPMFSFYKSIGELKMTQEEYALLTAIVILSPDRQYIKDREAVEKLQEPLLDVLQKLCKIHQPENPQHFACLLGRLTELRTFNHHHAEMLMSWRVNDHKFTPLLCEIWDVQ
Peroxisome proliferator-activated receptor gamma (Homo sapiens), sequence (P37231 whole entry, looked up): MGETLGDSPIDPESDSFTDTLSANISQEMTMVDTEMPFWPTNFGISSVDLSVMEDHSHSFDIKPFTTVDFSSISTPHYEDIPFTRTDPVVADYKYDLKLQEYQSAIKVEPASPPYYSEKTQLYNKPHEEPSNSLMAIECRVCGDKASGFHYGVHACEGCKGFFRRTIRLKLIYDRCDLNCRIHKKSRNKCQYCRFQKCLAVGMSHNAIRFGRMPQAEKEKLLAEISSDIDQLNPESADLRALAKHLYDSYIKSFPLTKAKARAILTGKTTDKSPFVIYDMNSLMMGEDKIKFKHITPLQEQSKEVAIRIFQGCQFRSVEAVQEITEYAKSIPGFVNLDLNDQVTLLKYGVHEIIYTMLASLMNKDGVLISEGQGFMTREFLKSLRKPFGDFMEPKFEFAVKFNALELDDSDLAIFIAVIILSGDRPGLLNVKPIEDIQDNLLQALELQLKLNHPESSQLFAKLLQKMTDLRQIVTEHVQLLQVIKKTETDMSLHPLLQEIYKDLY
Glucocorticoid receptor (Homo sapiens), sequence (P04150 whole entry, looked up): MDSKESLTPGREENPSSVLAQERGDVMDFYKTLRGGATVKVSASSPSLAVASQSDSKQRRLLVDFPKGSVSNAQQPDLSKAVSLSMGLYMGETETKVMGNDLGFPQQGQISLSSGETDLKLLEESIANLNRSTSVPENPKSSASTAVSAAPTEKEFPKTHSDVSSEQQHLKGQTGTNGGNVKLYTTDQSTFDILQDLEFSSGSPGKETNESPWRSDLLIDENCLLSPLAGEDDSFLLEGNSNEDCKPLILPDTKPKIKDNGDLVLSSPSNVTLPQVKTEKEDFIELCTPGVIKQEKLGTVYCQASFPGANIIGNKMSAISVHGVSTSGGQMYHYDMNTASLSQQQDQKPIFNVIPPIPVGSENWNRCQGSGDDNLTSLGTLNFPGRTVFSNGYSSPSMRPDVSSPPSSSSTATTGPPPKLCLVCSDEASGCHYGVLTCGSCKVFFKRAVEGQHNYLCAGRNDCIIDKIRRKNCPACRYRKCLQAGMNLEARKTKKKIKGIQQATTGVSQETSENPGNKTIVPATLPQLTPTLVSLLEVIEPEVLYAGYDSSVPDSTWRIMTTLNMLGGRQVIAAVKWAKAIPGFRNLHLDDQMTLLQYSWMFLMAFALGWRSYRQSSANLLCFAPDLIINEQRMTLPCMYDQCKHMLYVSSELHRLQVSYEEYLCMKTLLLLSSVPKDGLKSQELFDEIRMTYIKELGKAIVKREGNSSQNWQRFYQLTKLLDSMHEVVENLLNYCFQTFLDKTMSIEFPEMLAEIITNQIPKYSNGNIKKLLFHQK
Androgen receptor (Homo sapiens), sequence (P10275 whole entry, looked up): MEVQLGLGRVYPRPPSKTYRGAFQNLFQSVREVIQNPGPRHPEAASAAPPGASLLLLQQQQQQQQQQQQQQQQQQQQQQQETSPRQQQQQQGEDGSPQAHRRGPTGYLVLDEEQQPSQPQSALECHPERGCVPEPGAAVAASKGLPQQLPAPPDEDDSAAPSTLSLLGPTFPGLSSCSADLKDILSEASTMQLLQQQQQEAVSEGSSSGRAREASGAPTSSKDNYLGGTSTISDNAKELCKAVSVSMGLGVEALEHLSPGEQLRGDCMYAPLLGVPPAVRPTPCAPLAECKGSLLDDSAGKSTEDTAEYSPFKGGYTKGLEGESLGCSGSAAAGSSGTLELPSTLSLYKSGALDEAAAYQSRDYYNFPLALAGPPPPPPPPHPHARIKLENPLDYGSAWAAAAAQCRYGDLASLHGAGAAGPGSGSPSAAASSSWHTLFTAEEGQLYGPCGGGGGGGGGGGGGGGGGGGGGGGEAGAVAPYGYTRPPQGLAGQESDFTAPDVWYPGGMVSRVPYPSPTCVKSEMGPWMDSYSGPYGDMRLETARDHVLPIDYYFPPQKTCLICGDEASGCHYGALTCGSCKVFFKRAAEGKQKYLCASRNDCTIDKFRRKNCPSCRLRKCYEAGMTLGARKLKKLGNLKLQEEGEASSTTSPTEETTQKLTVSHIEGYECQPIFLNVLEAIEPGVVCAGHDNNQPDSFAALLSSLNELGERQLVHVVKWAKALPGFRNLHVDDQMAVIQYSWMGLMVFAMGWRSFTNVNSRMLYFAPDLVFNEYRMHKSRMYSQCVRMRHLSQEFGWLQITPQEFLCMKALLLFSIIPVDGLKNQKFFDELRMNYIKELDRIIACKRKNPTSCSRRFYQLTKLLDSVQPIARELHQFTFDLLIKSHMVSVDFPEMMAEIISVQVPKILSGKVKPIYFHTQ
Peroxisome proliferator-activated receptor delta (Homo sapiens), sequence (Q03181 whole entry, looked up): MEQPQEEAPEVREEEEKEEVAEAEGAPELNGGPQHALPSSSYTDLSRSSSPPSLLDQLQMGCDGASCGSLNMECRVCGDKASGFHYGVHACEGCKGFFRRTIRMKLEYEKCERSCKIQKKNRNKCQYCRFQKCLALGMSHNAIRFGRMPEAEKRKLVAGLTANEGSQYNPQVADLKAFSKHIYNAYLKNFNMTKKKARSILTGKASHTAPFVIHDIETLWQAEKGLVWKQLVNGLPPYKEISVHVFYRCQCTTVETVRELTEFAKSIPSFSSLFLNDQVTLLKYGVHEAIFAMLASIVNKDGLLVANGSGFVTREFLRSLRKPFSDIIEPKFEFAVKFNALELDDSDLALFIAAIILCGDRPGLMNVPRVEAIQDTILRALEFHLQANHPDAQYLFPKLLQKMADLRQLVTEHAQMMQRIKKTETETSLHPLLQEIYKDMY

NN(c1ccccc1)c1ccccc1
inactive: activation [1] 8.8% | outcome [2] | Potency [3] | activation [4] -3.55% | Potency [5] | outcome [6] | Potency [7] | activation [8] -2.86%

O=C(O)CCCCCCCCCCC(=O)O
inactive: Potency [3] | activation [4] -1.99% | Potency [9] | Potency [10] | activation [8] -0.986%

N[C@@H]1[C@@H](O)[C@H](O)[C@@H](CO)O[C@H]1O
inactive: activation [1] 9.13% | outcome [2] | Potency [5] | outcome [6] | Potency [7]

CCCCCCCCCCCCCc1ccccc1
inactive: Potency [3] | activation [4] -7.21% | Potency [9] | Potency [5] | outcome [6] | Potency [7] | Potency [10] | activation [8] -0.242%

C=Cc1ccccc1Br
inactive: outcome [2] | Potency [3] | activation [4] -5.73% | Potency [9] | Potency [5] | Potency [10] | activation [8] -1.27%

O=C(O)c1ccc2c(c1)C(=O)OC2=O
inactive: activation [1] 5.43% | outcome [2] | Potency [3] | activation [4] 1.9% | Potency [9] | outcome [6] | activation [8] 0.891%

O=C(OCCOCCOC(=O)c1ccccc1)c1ccccc1
inactive: Potency [3] | activation [4] -2.84% | Potency [5] | activation [8] 0.298%

CCCCOC(=O)/C=C\C(=O)OCCCC
inactive: Potency [3] | activation [4] -13.3% | Potency [9] | activation [8] 0.89%

CCCCC(CC)C(=O)OCCOCCOCCOC(=O)C(CC)CCCC (configuration not stated)
inactive: activation [1] 6.77% | outcome [2] | activation [4] -10% | Potency [9] | Potency [5] | outcome [6] | Potency [7] | Potency [10] | activation [8] -6.56%

CCOC(=O)C1=NN(c2ccc(Cl)cc2Cl)C(C)(C(=O)OCC)C1 (configuration not stated)
inactive: activation [1] -14.3% | outcome [2] | activation [4] -2.41% | Potency [9] | Potency [10]

CCCCCCCCCCCCCCCCCC(N)=O
inactive: activation [1] 5.45% | outcome [2] | Potency [3] | activation [4] -6.09% | Potency [9] | Potency [5] | Potency [7] | activation [8] -1.76%

CCCCCCCCCCCCCCC(=O)OC
inactive: outcome [2] | Potency [3] | activation [4] -1.65% | Potency [9] | Potency [5] | outcome [6] | Potency [7] | Potency [10] | activation [8] 0.418%

CCCCCCCCCCCO
inactive: Potency [3] | Potency [5] | outcome [6] | activation [8] 0.0542%

CC(=O)/C=C/C1C(C)=CCCC1(C)C (configuration not stated)
inactive: Potency [3] | Potency [5] | outcome [6] | Potency [7] | Potency [10]

CC(C)Cc1c(C(=O)O)c(C(F)F)nc(C(F)(F)F)c1C1=NCCS1
inactive: activation [1] -2.77% | outcome [2] | Potency [3] | Potency [9] | Potency [5] | Potency [10]

CC(C)O.CC(C)O.CC(C)O.CC(C)O.[Ti]
inactive: Potency [3] | Potency [5] | outcome [6] | Potency [7] | Potency [10] | activation [8] -1.08%

CCCCNS(=O)(=O)c1ccccc1
inactive: Potency [3] | activation [4] -1.82% | Potency [9] | Potency [7] | activation [8] 0.692%

CCCCCCCCCCCCCCCCCCN
inactive: activation [1] -9.22% | outcome [2] | Potency [3] | activation [4] -6.46% | Potency [9] | Potency [5]

C=C[Si](OCCOC)(OCCOC)OCCOC
inactive: Potency [3] | activation [4] -9.96% | Potency [9] | Potency [5] | outcome [6] | Potency [10]

CCCCCCCCCCCCCCN
inactive: activation [1] 2.33% | outcome [2] | Potency [3] | activation [4] -4.59% | Potency [9] | Potency [5] | Potency [7] | Potency [10] | activation [8] -1.74%

O=C(O)c1ccc(C(=O)O)c(C(=O)O)c1
inactive: activation [1] -3.3% | outcome [2] | activation [4] -1.87% | Potency [5] | outcome [6] | activation [8] -0.152%

CCOC(=O)CCCCCCCCC(=O)OCC
inactive: outcome [6] | Potency [7] | Potency [10]

C[N+](C)(C)CC(O)CCl (configuration not stated)
inactive: activation [4] -7.46% | Potency [9] | Potency [5] | outcome [6] | Potency [7] | activation [8] -1.69%

O=C(Cl)c1cc(Cl)cc(Cl)c1
inactive: activation [4] -2.63% | Potency [9] | outcome [6] | Potency [7] | activation [8] -1.64%

CN(C)C(=O)Nc1ccccc1
inactive: Potency [5] | outcome [6] | Potency [7]

CCCCCCCCCCCCCCO
inactive: outcome [6] | Potency [10] | activation [8] 0.681%

CC1(C)C(=O)N(Cl)C(=O)N1Cl
inactive: Potency [9] | outcome [6] | Potency [7] | Potency [10]

OCCC(F)(F)C(F)(F)C(F)(F)C(F)(F)C(F)(F)C(F)(F)C(F)(F)C(F)(F)F
inactive: activation [1] 13.8% | outcome [2] | Potency [5] | Potency [10] | activation [8] 1.52%

Nc1nc(N)nc(-c2ccccc2)n1
inactive: activation [4] -8.55% | Potency [9] | Potency [5] | outcome [6] | Potency [10] | activation [8] 0.267%

C[Si]1(C)O[Si](C)(C)O[Si](C)(C)O[Si](C)(C)O[Si](C)(C)O1
inactive: activation [4] 5.87% | Potency [9] | Potency [7] | Potency [10] | activation [8] -6.08%

CC(C)OB(OC(C)C)OC(C)C
inactive: Potency [9] | outcome [6] | Potency [7] | Potency [10] | activation [8] 1.02%
